# Shown are actives, neighbours in structure and some others; about 3.9% of the full set was active somewhere.
# BH1578 lux ind = induces V. cholerae light production without autoinducers; 350,000 compounds, 0.16% hits; AID 588436; V. cholerae BH1578 lux reporter, luminescence, 6 h; activation, % at 18.7 µM; in the data active = activation mostly above about 9.7%, no sharp cut-off
# Mtb FBA inh = inhibits M. tuberculosis FBA enzyme. 360,000 compounds, 2.3% hits. inhibition, % at 1 µM. P9WQA3. purified M. tuberculosis FBA, fluorescence read-out;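 also: 0% = vehicle and 100% = reference inhibitor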
# Target sequence (P9WQA3 whole entry, looked up): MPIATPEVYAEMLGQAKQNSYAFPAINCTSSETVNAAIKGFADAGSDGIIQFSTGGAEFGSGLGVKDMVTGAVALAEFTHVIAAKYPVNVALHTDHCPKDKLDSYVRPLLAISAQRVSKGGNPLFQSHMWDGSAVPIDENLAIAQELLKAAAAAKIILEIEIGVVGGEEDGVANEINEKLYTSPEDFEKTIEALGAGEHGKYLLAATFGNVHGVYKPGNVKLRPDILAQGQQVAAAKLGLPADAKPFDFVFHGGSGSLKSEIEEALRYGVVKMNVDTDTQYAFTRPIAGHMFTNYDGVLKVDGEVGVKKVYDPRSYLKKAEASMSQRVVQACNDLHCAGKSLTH
# GDH-TPI counter-1 = inhibits GDH-TPI coupling enzymes, artifact for Mtb FBA screen. GDH-TPI coupled enzyme counterscreen, NADH absorbance. AID 588335. inhibition, % at 4.8 µM. 360,000 compounds, 1.2% hits; in the data active = inhibition above about 30%;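 also: 0% = DMSO wells and 100% = wells lacking the enzyme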
# PrPC surface inh = cell surface PrPC inhibition, primary TR-FRET screen; P04156; TR-FRET read-out; inhibition, % at 13.8 µM; 370,000 compounds, 0.43% hits; AID 720596; in the data active = inhibition above about 24%; also: 0% = median of the test wells and 100% = reference compound wells
# 3CLpro inhibitor = SARS-CoV 3CLpro protease inhibition. P0C6X7. recombinant SARS-CoV 3CLpro, quenched FRET peptide cleavage. inhibition, % at 6 µM. 290,000 compounds, 0.14% hits. AID 1706; in the data active = inhibition above about 12%
# Mtb FBA inh conf = confirmation of M. tuberculosis fructose-bisphosphate aldolase inhibitors; 5,600 compounds, 78% hits; AID 651616; purified M. tuberculosis FBA, fluorescence read-out; shares compounds with Mtb FBA inh; inhibition, % at 1 µM;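 also: 0% = vehicle wells and 100% = reference inhibitor wells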
# GDH-TPI counter-2 = counter-screen for M. tuberculosis FBA inhibitors: GDH-TPI coupled enzyme inhibition; inhibition, % at 1 µM; AID 652141; shares compounds with Mtb FBA inh; GDH-TPI coupled enzyme counterscreen, fluorescence; 5,600 compounds, 81% hits; in the data active = inhibition above about 10%
# Starred values were filed as active, the others as inactive; i = inactive; x = no result given; + = active, no number. Rule as the data show it, unless noted: active = inhibition above about 27%; inactive = the rest.
SMILES,BH1578 lux ind,Mtb FBA inh,GDH-TPI counter-1,PrPC surface inh,3CLpro inhibitor,Mtb FBA inh conf,GDH-TPI counter-2
COc1ccc(-c2ccc3c(c2)CN(C(=O)NC2CCCCC2)Cc2cnnn2-3)cc1,x,86*,x,5,x,52*,41*
N=c1oc2cc(O)ccc2cc1C(=O)Nc1ccc(Br)cc1,i,73*,16,5,3,23,15*
Cc1cc(C)n2c(SCC(O)=C(C#N)c3nc4ccccc4[nH]3)nnc2n1,i,2,21,-7,x,x,x
N#Cc1ccccc1COC(=O)c1cccnc1N,-1,46*,7,9,2,153*,96*
CCC1Cc2c(nc(N)c3c(N)nc(N4CCOCC4)c(C#N)c23)O1 (stereo unspecified),i,37*,20,12,0,147*,122*
CC1(c2ccc(OC(F)F)cc2)NC(=O)N(/N=C/c2c(O)ccc3ccccc23)C1=O (stereo unspecified),0,0,3,-3,-3,x,x
Cc1ccc(OCC(=O)N/N=C\c2ccc(O)c([N+](=O)[O-])c2)c([N+](=O)[O-])c1,0,-5,16,-11,-1,x,x
Nc1nccnc1C(=O)OCC(=O)NCCc1ccc(S(N)(=O)=O)cc1,0,88*,10,-3,x,100*,91*
CSc1ccc(/C=C/C(=O)OCC(=O)NC2CCCC2)cc1,1,61*,41*,4,x,+,+
CCCc1cc(=O)oc2cc(OCC(=O)N3CCN(C(=O)C4COc5ccccc5O4)CC3)ccc12 (stereo unspecified),0,24,2,-1,4,x,x
Cc1ccccc1N=Nc1c(N)[nH]n(-c2ccccc2)c1=O,x,x,x,-6,x,x,x
CC1(C)Cc2c(c(-c3ccco3)[nH]c(=O)c2C#N)CS1,-1,30*,17,-1,2,22,17*
CCCn1c(=NC(C)=O)c(C#N)cc2c(=O)n3cccc(C)c3nc21,x,x,x,x,1,x,x
CCCCn1nc2cc(C(=O)NCc3cc(C(F)(F)F)cc(C(F)(F)F)c3)ccc2c1OCC,1,18,12,4,6,x,x
Cc1cccc(CSC(Nc2ccc(F)cc2)=C(C#N)C#N)c1,0,-1,-5,19,-4,x,x
O=C(O)c1ccccc1C1Nc2ccccc2C(=O)N1CCCN1CCOCC1 (stereo unspecified),0,6,5,6,-7,x,x
CCOc1cc(S(=O)(=O)N(CC)CC)c(OCC)cc1-n1cnnn1,i,28*,10,-8,0,193*,137*
CC(=O)Nc1ccc(CCNC(=O)c2ccc3ccccc3c2O)cc1,i,32*,12,-4,x,+,149*
CCCCN(CC)CCCNC(=O)c1cc2c(=O)n(CC)c3ccccc3c2s1,0,79*,14,-32,-13,6,-2
CCC1CCCCN1C(=O)c1cc2c(=O)n3cccc(C)c3nc2s1 (stereo unspecified),0,16,7,x,7,x,x
COc1cccc(-c2cc3nc(-c4ccccc4)cc(N4CCCC(O)C4)n3n2)c1 (stereo unspecified),-6,102*,9,12,-1,199*,141*
Cc1cc2c(=O)cc(-c3ccccc3)oc2c(C(=O)O)c1C,x,39*,x,5,x,56*,48*
O=c1c(-c2ccccc2Cl)coc2c(CN3CCCCC3)c(O)ccc12,i,80*,13,0,0,64*,60*
CCOc1ccc2oc(C(=O)OCC(=O)NC3CC3)c(C)c2c1,0,40*,3,7,5,62*,47*
CC1=C(C(=O)OC(C)C)C(c2ccc(N(C)C)cc2)C2=C(CC(C)(C)CC2=O)N1 (stereo unspecified),0,-4,6,-4,-1,x,x
SMILES,BH1578 lux ind,Mtb FBA inh,GDH-TPI counter-1,PrPC surface inh,3CLpro inhibitor,Mtb FBA inh conf,GDH-TPI counter-2
O=C1NC[C@H](Cc2ccccc2)N(C[C@@H]2CCCN2C[C@H](Cc2ccccc2)N2C[C@H](Cc3ccccc3)N(CCc3ccccc3)C(=O)C2=O)C1=O,x,2,x,-4,x,x,x
Cc1cc(=O)n2cc(-c3ccccc3)nc2[nH]1,-1,89*,6,4,-1,121*,94*
Cc1ccc2[nH]c3c(NCCN4CCOCC4)ncnc3c2c1,0,7,3,3,1,x,x
CCOC(=O)[C@]12CCCCC/C=C\1N(Cc1ccc(OC)cc1)C(=O)[C@H]2CC(=O)NCC12CC3CC(CC(C3)C1)C2,x,x,x,-5,x,x,x
COc1ccc(/C=N/Nc2cc(N(C)C)nc(N(C)C)n2)cc1,0,2,24,6,-1,x,x
Cc1cc(C)n(-c2nc(NCc3cccnc3)c3c4c(sc3n2)COC(C)(C)C4)n1,i,63*,14,-5,0,81*,63*
CCCC(=O)Nc1ccc(C(=O)NCc2ccccn2)cc1,i,-1,1,0,0,x,x
O=C(COC(=O)CCN1C(=O)C2CC=CCC2C1=O)Nc1ccc([N+](=O)[O-])cc1 (stereo unspecified),1,0,9,0,x,x,x
COc1ccc(-c2cc(C(=O)NCCN3CCOCC3)c3cc(C(C)C)ccc3n2)cc1,-1,42*,13,4,-8,160*,153*
Nc1cccc2c3c(oc12)CCCC3,i,-2,1,2,-2,x,x
COc1cccc(/C=C/C(=O)OCC(=O)NC2CC2)c1,i,28*,-1,-4,x,-1,-3
COc1ccc2cc(C(=O)C3CCCN(C(=O)CCc4ccccn4)C3)ccc2c1 (stereo unspecified),0,96*,9,-6,1,94*,62*
CCOc1c2ccc(C(=O)NCc3ccc(OC)cc3)cc2nn1CCOC,0,60*,4,2,3,99*,72*
CCCc1cc(=O)oc2c(CN(CC)CC)c(O)c(Cl)cc12,0,x,23,0,3,x,x
Cc1cc(OC(C)C(=O)NCCCn2ccnc2)c2c(C)cc(=O)oc2c1 (stereo unspecified),0,96*,0,2,0,+,+
CCCCCn1c(NC(=O)c2ccco2)c(C(=O)OCC)c2nc3ccccc3nc21,i,54*,17,x,-1,134*,100*
CC[C@]12c3[nH]c4cc(-c5ccco5)ccc4c3CCN1C(=O)[C@@H](CC(=O)NCCc1ccccn1)C[C@@H]2C(=O)N1CCN(C(=O)C2CC2)CC1,0,30*,4,-3,x,47*,33*
CN(CC(=O)Nc1ccc(Cl)c(C(F)(F)F)c1)C(=O)CCN1C(=O)C2CC=CCC2C1=O (stereo unspecified),1,0,-5,2,x,x,x
N#Cc1c(Cl)nc(Cl)c2c1CCN(Cc1ccccc1)C2,0,93*,1,6,-4,+,+
CN(C)C1(CNCC(O)c2ccccc2)CCCCC1 (stereo unspecified),2,30*,10,-2,-2,121*,106*
C=C(C1=CCN(S(=O)C(C)(C)C)[C@@H]1CCO)c1ccccc1 (stereo partly specified),-2,0,5,3,x,x,x
CC(=O)Nc1cc2oc3ccccc3c2cc1[N+](=O)[O-],0,-3,7,-19,x,x,x
O=C(c1ccco1)N1CCN(C(=O)c2cc3ccccc3oc2=O)CC1,0,2,10,-2,4,x,x
